Experimental data taken from PubChem BioAssay (NCI).
About 79,000 compounds went through this panel and 15% of them were active in at least one assay; those are over-represented in the sample as a whole. The source made the active and inactive calls. Rule as the data show it: active = growth inhibition above about 70%; inactive = the rest.

Tests used:
[1] = NCI Yeast Anticancer Drug Screen. Data for the rad50 strain (AID 155);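 also: 0% = growth of vehicle-only cultures of the same strain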; conditions: S. cerevisiae rad50 strain growth inhibition, active compounds read high
In short: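 Compounds were tested on a yeast strain with an engineered DNA damage repair alteration; the reported value is growth inhibition normalised to vehicle treatment.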

[2] = NCI Yeast Anticancer Drug Screen. Data for the mec2-1 strain (AID 157); conditions: S. cerevisiae mec2-1 strain, active compounds read high
In short: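 mec2-1 yeast strain, carrying an alteration in DNA damage repair or cell cycle control, was exposed to compounds; growth inhibition was measured relative to vehicle-treated controls.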

[3] = NCI Yeast Anticancer Drug Screen. Data for the sgs1 mgt1 strain (AID 161);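 also: 0% = growth of cultures given vehicle only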; conditions: S. cerevisiae sgs1 mgt1 strain, active compounds read high
In short: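 This yeast growth screen uses a strain with defined DNA-repair lesions; compound-treated growth is compared with vehicle-treated growth.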

[4] = NCI Yeast Anticancer Drug Screen. Data for the cln2 rad14 strain (AID 165);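 also: 0% = growth equal to vehicle treated cultures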; conditions: S. cerevisiae cln2 rad14 strain, active compounds read high
In short: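 Yeast carrying cln2 and rad14 alterations (cell cycle control and DNA damage repair) were exposed to compounds. Growth inhibition was measured against vehicle-treated controls.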

[5] = NCI Yeast Anticancer Drug Screen. Data for the bub3 strain (AID 167); conditions: S. cerevisiae bub3 mutant strain, active compounds read high
In short: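 Growth of a checkpoint-deficient yeast mutant is measured after compound exposure. Values represent inhibition relative to vehicle.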

[6] = NCI Yeast Anticancer Drug Screen. Data for the mlh1 rad18 strain (AID 175); conditions: S. cerevisiae mlh1 rad18 strain growth inhibition, active compounds read high
In short: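 Growth inhibition of the yeast strain was measured after compound exposure and expressed relative to vehicle-treated controls. The strain carries defined defects in DNA damage repair.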

[7] = at 5.0 µM (retest, dose inferred, filed as 0.5)
[8] = at 50.0 µM (retest, dose inferred, filed as 5.0)

Measured: growth inhibition

C/C(=N\NC(N)=S)C(CN1CCCCC1)C(C1=C(O)c2ccccc2OC1)c1ccccc1 (configuration not stated)
active: [5]; [8] 70% | [5]; at 50.0 µM 71.8%
inactive: [1]; [7] 10% | [1]; [8] 38% | [1]; at 50.0 µM 64.7% | [2]; [7] 6% | [2]; [8] 45% | [2]; at 50.0 µM 63% | [3]; [7] 19% | [3]; [8] 67% | [3]; at 50.0 µM 68.5% | [4]; [7] 22% | [4]; [8] 62% | [4]; at 50.0 µM 53.7% | [5]; [7] 32% | [6]; [7] 20% | [6]; [8] 55% | [6]; at 50.0 µM 67.5%

COC(=O)C12OCC34C(CC5C(C)C6=CC(=O)OC6=CC5(C)C3C(O)C1O)OC(=O)C(O)C24 (configuration not stated)
active: [1]; [8] 84% | [1]; at 50.0 µM 89.7% | [2]; [8] 82% | [2]; at 50.0 µM 91.4% | [3]; [8] 94% | [3]; at 50.0 µM 91% | [4]; [8] 96% | [4]; at 50.0 µM 88.1% | [5]; [8] 95% | [5]; at 50.0 µM 89.3% | [6]; [8] 93% | [6]; at 50.0 µM 81.3%
inactive: [1]; [7] 26% | [2]; [7] 30% | [3]; [7] -18% | [4]; [7] -6% | [5]; [7] -2% | [6]; [7] 33%

ONC(=Nc1cccc2ccccc12)C(=Nc1cccc2ccccc12)NO
inactive: [1]; [7] 9% | [1]; [8] 65% | [1]; at 50.0 µM 33.9% | [2]; [7] -8% | [2]; at 50.0 µM 23.3% | [3]; [7] 8% | [3]; [8] 46% | [3]; at 50.0 µM 13.4% | [4]; [7] -16% | [4]; at 50.0 µM -41.9% | [5]; [7] 10% | [5]; at 50.0 µM 47.5% | [6]; [7] -9% | [6]; at 50.0 µM 57.6%
active: [2]; [8] 97% | [4]; [8] 73% | [5]; [8] 97% | [6]; [8] 91%

Cc1ccnc(NCCN(C)C)c1
inactive: [1]; [7] 2% | [1]; [8] -1% | [2]; [7] 1% | [2]; [8] 4% | [3]; [7] 3% | [3]; [8] 1% | [4]; [7] -6% | [4]; [8] 1% | [5]; [7] -1% | [5]; [8] -2% | [6]; [7] -1% | [6]; [8] -1%
active: [1]; at 50.0 µM 98.5% | [2]; at 50.0 µM 98.2% | [3]; at 50.0 µM 97.5% | [4]; at 50.0 µM 98.3% | [5]; at 50.0 µM 99.3% | [6]; at 50.0 µM 98.7%

CCCCCCCCCCCCCCNC(=O)C[N+](C)(C)Cc1ccccc1
active: [1]; [7] 99% | [1]; [8] 99% | [1]; at 50.0 µM 99.5% | [2]; [7] 99% | [2]; [8] 100% | [2]; at 50.0 µM 99.7% | [3]; [7] 99% | [3]; [8] 99% | [3]; at 50.0 µM 99.3% | [4]; [7] 99% | [4]; [8] 99% | [4]; at 50.0 µM 99.5% | [5]; [7] 99% | [5]; [8] 99% | [5]; at 50.0 µM 99.4% | [6]; [7] 99% | [6]; [8] 99% | [6]; at 50.0 µM 99.6%

CCOC(=O)C1=C(C)NC2=C(C(=O)N(c3ccccc3)C2c2ccccc2)C1c1ccccc1 (configuration not stated)
active: [1]; at 50.0 µM 72.5%
inactive: [1]; [7] 5% | [1]; [8] 5% | [2]; [7] 9% | [2]; [8] 9% | [2]; at 50.0 µM 56.4% | [3]; [7] 3% | [3]; [8] 3% | [3]; at 50.0 µM 63.1% | [4]; [7] -11% | [4]; [8] -11% | [4]; at 50.0 µM 65.6% | [5]; [7] -7% | [5]; [8] -7% | [5]; at 50.0 µM 49.2% | [6]; [7] 8% | [6]; [8] 8% | [6]; at 50.0 µM 54.1%

CNc1cc(SC)nc(N)n1
inactive: [1]; [7] 3% | [1]; [8] -7% | [2]; [7] -2% | [2]; [8] -3% | [3]; [7] 1% | [3]; [8] -9% | [4]; [7] -1% | [4]; [8] 0% | [5]; [7] -1% | [5]; [8] -1% | [6]; [7] 0% | [6]; [8] -4%
active: [1]; at 50.0 µM 89.7% | [2]; at 50.0 µM 94.3% | [3]; at 50.0 µM 92.8% | [4]; at 50.0 µM 91.8% | [5]; at 50.0 µM 75.4% | [6]; at 50.0 µM 95%

O=C(N/C(=C\c1ccc(Cl)cc1)c1nc2ccccc2[nH]1)c1ccccc1
inactive: [1]; [7] 0% | [2]; [7] -1% | [3]; [7] 10% | [4]; [7] -1% | [5]; [7] 13% | [6]; [7] 2%
active: [1]; [8] 96% | [1]; at 50.0 µM 97.3% | [2]; [8] 98% | [2]; at 50.0 µM 97.5% | [3]; [8] 98% | [3]; at 50.0 µM 96.8% | [4]; [8] 97% | [4]; at 50.0 µM 96.5% | [5]; [8] 97% | [5]; at 50.0 µM 98.1% | [6]; [8] 97% | [6]; at 50.0 µM 96.7%

O=C(c1ccc(O)cc1)c1ccccc1O
inactive: [1]; [7] 6% | [1]; at 50.0 µM 63.8% | [2]; [7] -7% | [2]; [8] 23% | [2]; at 50.0 µM 37.2% | [3]; [7] -2% | [3]; [8] 14% | [3]; at 50.0 µM 44.4% | [4]; [7] -1% | [4]; [8] 3% | [4]; at 50.0 µM -7.55% | [5]; [7] 45% | [5]; [8] 41% | [5]; at 50.0 µM 17.9% | [6]; [7] -2% | [6]; [8] 23% | [6]; at 50.0 µM 51.6%
active: [1]; [8] 76%
